In general, inhibition refers to the relative decrease from the control value, in per cent.

Molecules are shown by their SMILES. About 7,300 (2%) of roughly 360,000 compounds were called active. The sample holds actives, similar compounds and a random draw of the others, so the mix is not that of the screen. Values without a mark were called inactive. Cut-off read from the data, not from the text of the source: active = inhibition above about 50%; inactive = the rest.

A short description of the assay: inhibitors of TWEAK-Fn14 signaling, primary screen, luciferase reporter cells, uHTS (AID 1159606). As to conditions: TWEAK-stimulated Fn14 reporter cells, luciferase luminescence, 8 h; at 10 µM; stronger effect = higher value. (In a reporter assay the amount or activity of a reporter protein is the signal.)
As for `COc1ccccc1/C=C/C(=O)NC1CC2CCC1C2` (centres undefined), the inhibition was -13.3%.
`CCN(CC(=O)NC1CCS(=O)(=O)C1)c1nc(-c2cccnc2)nc2ccccc12` (centres undefined): the inhibition is 0.56%.
With `O=C(Nc1cccc2ccccc12)c1[nH]c(-c2ccccc2)c2c1C(=O)N(C1CC1)C2=O` the figure was -46.7%.
`CCOC(=O)C1CCCN(C(=O)C2CCN(S(=O)(=O)c3ccc(Cl)c(C(F)(F)F)c3)CC2)C1` (centres undefined): the inhibition was -2.02%.
`CCCCNC(=O)OC1CC2CC1[C@H]1CCCCN1C2=O` (some centres undefined): the inhibition is 7.93%.
Take `Cc1cc(=O)oc2c3c(cc(OCC(=O)NCC(O)c4ccccc4)c12)OC(C)(C)CC3` (centres undefined): the inhibition is -0.31%.
With `CC1CN(C(=O)c2cc(COc3c(F)cccc3F)on2)CCN1C` (centres undefined) the figure was -6.71%; with `CC(C)(C)n1ncc2c(=O)n(Cc3c(Cl)cccc3Br)cnc21`, 3.93%.
With `CC(=O)c1ccc(S(=O)(=O)N2CCN(C(=O)/C=C/c3ccc4ccccc4n3)CC2)cc1` the figure was 6.75%; with `COC(=O)C1NN=C(C(=O)c2ccc(Br)cc2)C1c1cccc(Br)c1` (centres undefined), 48.4%; with `O=C(Cn1cnc2cc([N+](=O)[O-])ccc2c1=O)NC(=O)NCc1ccccc1`, -1.13%.
With `O=C(Nc1ccc2c(c1)CCC2)c1cccc(S(=O)(=O)Nc2ccccc2Cl)c1` the figure was 25.9%.
For the compound `C#Cc1cc(N2CCN(C(=O)c3ccoc3)CC2)n2nc(-c3cccc(Cl)c3)cc2n1`, the inhibition is -13.9%.
With `CC(=O)c1c(C)oc2ccc(NS(=O)(=O)c3ccc(C(=O)O)cc3)cc12` the figure was 3.85%; with `CC(C)(C)c1cc(NC(=O)NN2CCOCC2)nn1-c1c(Cl)cc(Cl)cc1Cl`, 4.79%; with `COc1cccc(/C=C/c2ccc3ccccc3n2)c1OC(C)=O`, 86.8% (active).
With `CC(C)C[C@@H](N)c1nnc(SCC(=O)c2ccc(Cl)cc2)o1` the figure was 58.5% (active).
Consider `COc1cc2c(C(=O)N3CCN(C)CC3)c(CSc3ccccc3)n(C)c2cc1Br`, for which the inhibition is 0.16%.
With `CCNc1nc(SCCOc2ccccc2)nc(N(C)C)n1` the figure was -28.5%; with `Cc1cc(Cl)c(S(=O)(=O)NCC2CCCO2)cc1OCC(N)=O` (centres undefined), 3.22%.
With `O=C(CN1C(=O)NC(Cc2c[nH]c3ccccc23)C1=O)Nc1ccccc1C(F)(F)F` (centres undefined) the figure was 29.8%; with `OCCC1CN(Cc2ccc(Oc3ncccn3)cc2)CCN1CCc1ccccc1` (centres undefined), 75.5% (active); with `CCCCn1c(O)c(N=NC(=O)Cn2c(C(F)(F)F)nc3ccccc32)c2ccccc21`, -12.1%.
Regarding `COCCCNC(=O)CNC(=O)c1nn(-c2ccc(OC)cc2)c(=O)c2ccccc12`, the inhibition was 23.9%.
Take `Cc1ccc(OCCCC(=O)N2CCOCC2)c(C)c1`: the inhibition was -41.6%.
Take `CCOC(=O)CSc1nnc(NC(=O)c2cccc(S(=O)(=O)N3CCCCC3)c2)s1`: the inhibition was 41.9%.
With `CCCCNC(=O)OCCSCCS(=O)(=O)c1ccc(Cl)cc1` the figure was -5.78%; with `O=C1C(Sc2cccc(F)c2)=C[C@@]2(O)CC[C@@H](O)[C@]1(Sc1cccc(F)c1)[C@H]2O`, 31.5%; with `COc1ccc(C(O)c2nc(-c3ccc(OC)nc3)cs2)cc1` (centres undefined), -2.94%.
As for `COc1ccc(C2/C(=C(/O)c3ccccc3)C(=O)C(=O)N2c2ncccn2)cc1OC` (centres undefined), the inhibition was 5.36%.
For the compound `CCOC(=O)c1c(-c2ccccc2)csc1NC(=S)NC(=O)c1ccccc1`, the inhibition is 57.9% (active).
With `Cc1ccc(S(=O)(=O)N(CC(=O)N/N=C/c2ccc(F)cc2)c2cccc3cccnc23)cc1` the figure was -1.02%.
With `O=C(c1ccccc1)N1CCN(c2cc(-c3ccccc3)nc3cc(-c4cccc(Cl)c4)nn23)CC1`, the inhibition was 50.7% (active).
As to `COc1ccc(CNc2nnnn2C)cc1`, the inhibition was 2.29%.
With `COC(=O)CNC(=O)c1ccc2c(c1)S(=O)(=O)c1ccccc1C2=O` the figure was 65.4% (active); with `COc1cccc(CN2C(=O)CCC2(C)C(=O)NC2CCCCCC2)c1` (centres undefined), 9.99%.
With `O=C(Cc1ccccc1)Nc1ccc(NC(=O)c2cccnc2)cc1` the figure was 2.31%.
For `COc1ccc(-n2ncc3c(N4CCc5ccccc54)ncnc32)cc1`, the inhibition is -15.6%.
Consider `COc1cccc(OC)c1C(=O)Nc1ccc(Cc2ccncc2)cc1`, for which the inhibition is -17.4%.
On to `Cc1ccsc1C(=O)OCC(=O)Nc1cccc(F)c1`, for which the inhibition is -31.6%.
With `O=C(NN=Cc1ccc2c(c1)CCC2)c1ccccc1O` the figure was -39.1%; with `S=C(Nc1cccnc1)Nc1ccccn1`, -12.4%.
With `Cc1ccc(C)c(N2CCN(C(=O)CCCCn3c(=O)[nH]c4ccccc4c3=O)CC2)c1` the figure was 50.3% (active); with `Brc1ccc2nc(-c3ccccc3)c(Cc3ccccc3)n2c1`, -30.1%; with `COc1cccc(/C=C(/CC(=O)Nc2ccc(N3CCOCC3)cc2)c2nc3ccccc3s2)c1`, 62.8% (active).
With `CCOc1ccc(-n2c(SC(C)C(=O)OC)nc3c(c2=O)SCC3)cc1` (centres undefined) the figure was 1.38%; with `CC/C(O)=C1\C(=O)CC(C)(C)CC1=NCCc1nc2ccccc2[nH]1`, 4.19%; with `CCOc1ccc(C(=O)Nc2ccc(CN3CCOCC3)cc2)cc1Cl`, -17.1%.
Turning to `Cc1cc(C(=O)COC(=O)CNC(=O)c2ccc(F)cc2)c(C)n1Cc1ccco1`, the inhibition is 71.8% (active).
For the compound `CCN1C(=O)N[C@@H](c2ccccc2)[C@H](C(C)=O)[C@H]1C`, the inhibition was -0.1%.
`CS(=O)(=O)/C(C#N)=C/c1cccn1S(=O)(=O)c1ccc([N+](=O)[O-])cc1`: the inhibition is -15.1%.
With `Cc1cccc(NC(=S)NCCc2ccc(Cl)cc2)c1C` the figure was 72% (active); with `CCCCOCCCNC(=O)C[C@@H]1C[C@@]2(C(=O)OC)CCCCC=C2N(CCC2=CCCCC2)C1=O`, 11%.
With `CCC(=O)N1Cc2cc(C(=O)NCc3cccc(F)c3)nc(-c3cccc(C4=CCCC4)c3)c2[C@H]1CCO` the figure was -7.06%; with `C=CCC[C@@H](Cc1ccc(F)cc1)C(=O)O[C@H](CNC(=O)[C@H](CC=C)CC(=O)N(CCO)Cc1ccccc1)c1ccccc1`, 36.5%.
For the compound `O=c1c2ccccc2c(-c2ccc(F)cc2)nn1-c1ccc(C(F)(F)F)cc1`, the inhibition is -4.84%.
With `COC(=O)c1onc(-c2c(OC)cc(OC)cc2OC)c1C(=O)OC` the figure was 10.7%.
For the compound `C/C(=C\c1ccccc1)C1NC(=O)c2c(sc3c2CCCC3)N1` (centres undefined), the inhibition is 77% (active).
With `O=C(NCCc1ccccc1)c1cccc(NC(=O)c2ccccc2)c1`, the inhibition is -19.1%.
With `Cc1nn(-c2ccccc2)c(=O)c2noc(C)c12` the figure was 2.03%; with `CCCCCCN1CCN(C2CN(Cc3cn(CCCCCC)nn3)S(=O)(=O)C2)CC1` (centres undefined), 6.81%; with `COC(=O)[C@]12CCCCC=C1N(Cc1ccc(Cl)cc1Cl)C(=O)[C@H](CC(=O)NCc1cccc3ccccc13)C2`, 5.94%.
With `CCCSc1nc2c(c(=O)n(C)c(=O)n2C)n1Cc1ccc(C)cc1` the figure was 68.3% (active).
On to `COc1cc(NC(=S)N2CCCC(C)C2)c(OC)cc1Cl` (centres undefined), for which the inhibition was 12.8%.
With `O=C(Nc1ccccn1)C1CCN(S(=O)(=O)c2ccc3c(c2)OCCO3)CC1` the figure was -16%; with `CC(=O)Nc1cccc(-c2cc(NC=O)c3ncc(-c4ccc(F)c(Cl)c4)n3c2)c1`, 82.2% (active).
With `COc1cccc(C(=O)OCC(=O)c2[nH]c(C)c(C(C)=O)c2C)c1` the figure was -4.4%; with `C[C@H](NC(=O)[C@@H]1CCCN1C(=O)[C@@H]1CCCN1C(=O)c1ccccc1)c1ccccc1`, -2.63%; with `COc1ccc(CNC(=O)CN2C(=O)c3ccccc3S2(=O)=O)cc1`, 8.55%.
Take `COc1ccc(C2(C)ON(c3ccccc3C(F)(F)F)C2=O)cc1` (centres undefined): the inhibition is -8.35%.
Consider `Brc1ccccc1/C=N/Nc1nc2ccccc2o1`, for which the inhibition is -8.62%.
With `COc1cc(-c2nnc(Cn3cc(C(F)(F)F)ccc3=O)o2)cc(OC)c1OC` the figure was -25.3%; with `S=C(NN=Cc1ccccn1)Nc1ccccn1`, 105% (active).
`COc1ccccc1/C=C/C1=NC(=C\N(C)C)/C(=O)O1`: the inhibition was -17.3%.
Turning to `Clc1ccccc1Nc1nc(NCc2cccs2)nc2ccsc12`, the inhibition is 12.1%.
With `O=C(COC(=O)C1CCCO1)Nc1nc(-c2ccc(F)cc2)cs1` (centres undefined) the figure was -21.9%.
For `Cc1cc(C(=O)COC(=O)C2CC2)c(C)n1-c1ccc(F)cc1`, the inhibition was 95.2% (active).
With `O=C1OCCOC2CCCc3oc(-c4ccccc4)c1c32` (centres undefined) the figure was 16.6%.
With `CC1(C(=O)NNC(=S)NCC2CCCO2)CC1(Cl)Cl` (centres undefined) the figure was 5.56%.
With `COc1ccc(CC(=O)Nc2nc(-c3ccc(F)c(F)c3)cs2)cc1OC` the figure was 59% (active).
For the compound `O=C(Nc1nc2ccc([N+](=O)[O-])cc2s1)c1ccc(S(=O)(=O)N2CCCc3ccccc32)cc1`, the inhibition is 64.6% (active).
With `CSc1ccccc1NC(=O)Cc1ccc(Br)cc1` the figure was 4.45%; with `CCOc1ccc(CN2CCN(CCCc3ccccc3)C(CCO)C2)cc1` (centres undefined), 1.65%.
As to `O=C(Nc1ccn(Cc2ccccc2F)n1)c1ccc(COc2ccc(Cl)cc2Cl)o1`, the inhibition is 33.4%.
With `O=C1CCCCC1Sc1ccc(Cl)cc1[N+](=O)[O-]` (centres undefined) the figure was 5.84%.
With `C=CCn1c(C)cc(C2=NNC(=NCC)SC2)c1C` the figure was 107% (active); with `Cc1ccc(N2C(=O)CN=C2Nc2nc(C)cc(C)n2)cc1`, 4.62%; with `COc1ccc(COC(=O)c2n[nH]c3ccccc23)cc1F`, -8.86%.
In the case of `O=C(NC1CC1)c1ccc(-c2ccccc2)cc1`, the inhibition is -4.49%.

The record behind these values is PubChem BioAssay AID1159606 (Sanford-Burnham Center for Chemical Genomics, 2016).
